In PubChem BioAssay AID1159580 (chemical genetic matrix, 2015):
Screen size: about 5,500 compounds; about 2,000 (36%) were called active. About 18% were inconclusive and are not listed. Cut-off read from the data, not from the text of the source: active = normalized growth mostly below about 0.91 (no sharp cut-off); inconclusive = no clear call, values can overlap the other calls; inactive = mostly above about 0.92. Some of the results follow.

Assay: chemical genetic growth profiling, strain panel (AID 1159580);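 note: tested at 20 µM; growth read once vehicle control cultures reached saturation at 30 °C; 1 = growth at the plate median or of vehicle wells; lower values mean less growth of the strain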
Settings: growth OD

Measured: normalized growth

COc1cc(C(=O)N2CCOCC2)cc(OC)c1OC
inactive: S. cerevisiae deletion strains, locus YJR075W, strain HOC1, stronger effect = lower value 1 | S. cerevisiae deletion strains, locus YKL009W, strain mrt4, stronger effect = lower value 0.926 | S. cerevisiae deletion strains, locus YKL068W, stronger effect = lower value 0.988 | S. cerevisiae deletion strains, locus YKL160W, strain elf1, stronger effect = lower value 1 | S. cerevisiae deletion strains, locus YKL190W, strain CNB1, stronger effect = lower value 1.01 | S. cerevisiae deletion strains, locus YKR026C, strain gcn3, stronger effect = lower value 0.975 | S. cerevisiae deletion strains, locus YKR091W, strain srl3, stronger effect = lower value 0.977 | S. cerevisiae deletion strains, locus YLL001W, strain dnm1, stronger effect = lower value 0.987 | S. cerevisiae deletion strains, locus YLL026W, stronger effect = lower value 0.984 | S. cerevisiae deletion strains, locus YLL041C, strain sdh2, stronger effect = lower value 0.981 | S. cerevisiae deletion strains, locus YLR027C, strain aat2, stronger effect = lower value 1.01 | S. cerevisiae deletion strains, locus YLR039C, strain RIC1, stronger effect = lower value 1.04 | S. cerevisiae deletion strains, locus YLR058C, strain SHM2, stronger effect = lower value 1.01 | S. cerevisiae deletion strains, locus YLR113W, strain HOG1, stronger effect = lower value 0.999 | S. cerevisiae deletion strains, locus YLR221C, strain rsa3, stronger effect = lower value 0.968 | S. cerevisiae deletion strains, locus YLR258W, strain gsy2, stronger effect = lower value 1.01 | S. cerevisiae deletion strains, locus YLR262C, strain YPT6 (second series), stronger effect = lower value 1.02 | S. cerevisiae deletion strains, locus YLR262C, strain YPT6, stronger effect = lower value 1.06 | S. cerevisiae deletion strains, locus YLR320W, strain mms22, stronger effect = lower value 0.982 | S. cerevisiae deletion strains, locus YLR330W, strain CHS5, stronger effect = lower value 1 | S. cerevisiae deletion strains, locus YLR342W, strain FKS1 (second series), stronger effect = lower value 1.06 | S. cerevisiae deletion strains, locus YLR342W, strain FKS1, stronger effect = lower value 0.967 | S. cerevisiae deletion strains, locus YLR357W, strain rsc2, stronger effect = lower value 0.998 | S. cerevisiae deletion strains, locus YLR370C, strain arc18, stronger effect = lower value 1 | S. cerevisiae deletion strains, locus YLR384C, strain iki3, stronger effect = lower value 0.984 | S. cerevisiae deletion strains, locus YML016C, strain PPZ1, stronger effect = lower value 1.01 | S. cerevisiae deletion strains, locus YML120C, strain ndi1, stronger effect = lower value 0.985 | S. cerevisiae deletion strains, locus YMR058W, strain fet3, stronger effect = lower value 0.987 | S. cerevisiae deletion strains, locus YMR125W, strain sto1, stronger effect = lower value 0.993 | S. cerevisiae deletion strains, locus YMR129W, stronger effect = lower value 0.982 | S. cerevisiae deletion strains, locus YMR205C, strain PFK2, stronger effect = lower value 0.982 | S. cerevisiae deletion strains, locus YMR231W, strain pep5, stronger effect = lower value 0.975 | S. cerevisiae deletion strains, locus YMR263W, strain SAP30, stronger effect = lower value 1 | S. cerevisiae deletion strains, locus YMR307W, strain GAS1, stronger effect = lower value 1.06 | S. cerevisiae deletion strains, locus YNL067W, strain RPL9B, stronger effect = lower value 1 | S. cerevisiae deletion strains, locus YNL071W, strain lat1, stronger effect = lower value 0.987 | S. cerevisiae deletion strains, locus YNL128W, strain TEP1, stronger effect = lower value 1 | S. cerevisiae deletion strains, locus YNL153C, strain GIM3, stronger effect = lower value 0.997 | S. cerevisiae deletion strains, locus YNL183C, strain NPR1, stronger effect = lower value 0.967 | S. cerevisiae deletion strains, locus YNL209W, strain ssb2, stronger effect = lower value 0.981 | S. cerevisiae deletion strains, locus YNL233W, strain BNI4, stronger effect = lower value 0.992 | S. cerevisiae deletion strains, locus YNL248C, strain rpa49, stronger effect = lower value 0.991 | S. cerevisiae deletion strains, locus YNL322C, strain KRE1 (second series), stronger effect = lower value 0.975 | S. cerevisiae deletion strains, locus YNL322C, strain KRE1, stronger effect = lower value 1.01 | S. cerevisiae deletion strains, locus YNR049C, strain mso1, stronger effect = lower value 0.971 | S. cerevisiae deletion strains, locus YNR052C, strain pop2, stronger effect = lower value 1.04 | S. cerevisiae deletion strains, locus YOL006C, strain TOP1, stronger effect = lower value 1.05 | S. cerevisiae deletion strains, locus YOR001W, strain rrp6, stronger effect = lower value 0.967 | S. cerevisiae deletion strains, locus YOR061W, strain CKA2, stronger effect = lower value 1.01 | S. cerevisiae deletion strains, locus YOR069W, strain VPS5, stronger effect = lower value 1.01 | S. cerevisiae deletion strains, locus YOR070C, strain gyp1, stronger effect = lower value 0.982 | S. cerevisiae deletion strains, locus YOR080W, strain dia2, stronger effect = lower value 0.979 | S. cerevisiae deletion strains, locus YOR083W, strain WHI5, stronger effect = lower value 1.01 | S. cerevisiae deletion strains, locus YOR106W, strain vam3, stronger effect = lower value 1.01 | S. cerevisiae deletion strains, locus YOR144C, strain elg1, stronger effect = lower value 1.01 | S. cerevisiae deletion strains, locus YOR231W, strain MKK1, stronger effect = lower value 1.01 | S. cerevisiae deletion strains, locus YOR265W, strain rbl2, stronger effect = lower value 1 | S. cerevisiae deletion strains, locus YOR270C, strain vph1, stronger effect = lower value 0.978 | S. cerevisiae deletion strains, locus YOR290C, strain snf2, stronger effect = lower value 1.01 | S. cerevisiae deletion strains, locus YPL051W, strain arl3, stronger effect = lower value 0.993 | S. cerevisiae deletion strains, locus YPL055C, strain LGE1, stronger effect = lower value 1 | S. cerevisiae deletion strains, locus YPL078C, strain atp4, stronger effect = lower value 0.982 | S. cerevisiae deletion strains, locus YPL106C, strain sse1, stronger effect = lower value 0.998 | S. cerevisiae deletion strains, locus YPL240C, strain hsp82, stronger effect = lower value 1 | S. cerevisiae deletion strains, locus YPL241C, strain CIN2, stronger effect = lower value 1.01 | S. cerevisiae deletion strains, locus YPL256C, strain CLN2, stronger effect = lower value 1.07 | S. cerevisiae deletion strains, locus YPR141C, strain kar3, stronger effect = lower value 1.03 | S. cerevisiae strains, strain wild type, stronger effect = lower value 1.01
active: S. cerevisiae deletion strains, locus YKL085W, strain MDH1 (second series), stronger effect = lower value 0.353 | S. cerevisiae deletion strains, locus YKL085W, strain MDH1, stronger effect = lower value 0.353 | S. cerevisiae deletion strains, locus YKR001C, strain vps1, stronger effect = lower value 0.127 | S. cerevisiae deletion strains, locus YLR102C, strain apc9, stronger effect = lower value 0.102 | S. cerevisiae deletion strains, locus YLR268W, strain sec22, stronger effect = lower value 0.0891 | S. cerevisiae deletion strains, locus YLR371W, strain rom2, stronger effect = lower value 0.0857 | S. cerevisiae deletion strains, locus YLR418C, strain cdc73, stronger effect = lower value 0.102 | S. cerevisiae deletion strains, locus YML032C, strain rad52, stronger effect = lower value 0.845 | S. cerevisiae deletion strains, locus YML124C, strain tub3, stronger effect = lower value 0.158 | S. cerevisiae deletion strains, locus YMR078C, strain ctf18, stronger effect = lower value 0.205 | S. cerevisiae deletion strains, locus YMR223W, strain ubp8, stronger effect = lower value 0.0851 | S. cerevisiae deletion strains, locus YNL250W, strain rad50, stronger effect = lower value 0.531 | S. cerevisiae deletion strains, locus YNL271C, strain bni1, stronger effect = lower value 0.214 | S. cerevisiae deletion strains, locus YNL298W, strain CLA4, stronger effect = lower value 0.456 | S. cerevisiae deletion strains, locus YNL307C, strain MCK1, stronger effect = lower value 0.0679 | S. cerevisiae deletion strains, locus YOL147C, strain pex11, stronger effect = lower value 0.829 | S. cerevisiae deletion strains, locus YOR136W, strain idh2, stronger effect = lower value 0.0963 | S. cerevisiae deletion strains, locus YOR184W, strain ser1, stronger effect = lower value 0.0727 | S. cerevisiae deletion strains, locus YOR316C, strain cot1, stronger effect = lower value 0.0956 | S. cerevisiae deletion strains, locus YPR119W, strain clb2, stronger effect = lower value 0.143 | S. cerevisiae deletion strains, locus YPR163C, strain tif3, stronger effect = lower value 0.0748 | S. cerevisiae deletion strains, locus YPR167C, strain met16, stronger effect = lower value 0.0923 | S. cerevisiae deletion strains, strain wtn01, stronger effect = lower value 0.0623
